According to PubChem BioAssay (NCATS):
Results filed as inconclusive are left out. The source made the active and inactive calls. Unless noted, calls follow the shape of the full dose curve.

Legend:
[1] = Cell Viability - BJ (AID 421); conditions: BJ fibroblast viability, qHTS;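 also: potency is read from the fitted curve at half-maximal effect; cells exposed to compound for 40 hours at 37 °C before readout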
Procedure, shortened: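 Quantitative HTS: ATP depletion in BJ cells after 40 hr compound exposure in complete culture medium, detected with CellTiter-Glo; AC50 from standard Hill fits.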

[2] = Cell Viability - Jurkat (AID 426;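 active = dose-dependent loss of cell ATP signal giving a full or clear fitted curve, ranked by lower potency value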; also: potency is read from the fitted curve at half-maximal effect); conditions: qHTS
Procedure, shortened: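 Seed 5000 Jurkat E6-1 cells/well; add compound; incubate 40 hr at 37 °C; add CellTiter-Glo; wait 20 min at room temperature; read luminescence. Fit concentration-response with Hill equation for AC50.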

[3] = Cell Viability - Hek293 (AID 427;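 active = compounds whose dose-response curve shows a full or clear partial loss of cell viability, called from curve shape rather than a numeric limit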;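 also: potency is read from the fitted curve at half-maximal effect; cells exposed to compound for 40 hours at 37 °C before reading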); conditions: qHTS
Procedure, shortened: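 AC50 values derive from Hill-modelled concentration-response of ATP-based luminescence, normalized between DMSO-only and 100 uM tamoxifen controls. Cells were exposed in complete culture medium for 40 hr at 37 °C before detection.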

[4] = Cell Viability - HepG2 (AID 433); conditions: qHTS;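 also: potency is read from the fitted curve at half-maximal effect; potency for ATP loss meaning cytotoxicity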
Procedure, shortened: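 Read-out is luciferase-based quantitation of cellular ATP as a measure of viable HepG2 cells after 40 h treatment at 37 °C. Signal decrease is scaled between DMSO-only and 100 uM tamoxifen controls, with AC50 fitted by the Hill equation.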

[5] = Cell Viability - MRC5 (AID 434); conditions: MRC5 lung fibroblast viability, qHTS;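 also: potency is read from the fitted curve at half-maximal effect; potency reflects cytotoxicity seen as loss of intracellular ATP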
Procedure, shortened: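 MRC5 normal human lung fibroblasts, 1500 cells/well, exposed to compound for 40 hr at 37 C. Cellular ATP was read by CellTiter-Glo luminescence; data normalized to DMSO and 100 uM tamoxifen, with AC50 from Hill fits.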

[6] = Cell Viability - SK-N-SH (AID 435); conditions: SK-N-SH neuroblastoma cell viability qHTS;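 also: potency is read from the fitted curve at half-maximal effect; compound exposure lasted 40 h at 37 °C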
Procedure, shortened: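 Luminescent ATP signal served as the viability read-out after 40 hours of compound treatment of human neuroblastoma SK-N-SH cells. Concentration-response data, scaled between DMSO and 100 uM tamoxifen, gave AC50 values by standard Hill modeling.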

[7] = molecular target: Mitogen-activated protein kinase 10 (Mus musculus) (UniProt Q61831); assay: JNK3 AlphaScreen Assay (AID 530; active = well fitted curve in either direction with a large enough effect, not every such curve was filed as active;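 also: kinase came from lysate of stimulated human HepG2 cells; signal reports phosphorylation of biotinylated GST-cJun 1-79 at Ser73 with 10 µM ATP; % is scaled to controls: 0 for no effect and ±100 for the full control effect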); conditions: JNK3 lysate, c-Jun phosphorylation; series mostly up to 57.1 µM
Procedure, shortened: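 qHTS format: compounds tested as titrations against IL-1beta/TNF-alpha-activated HepG2 lysate JNK3 with biotin-GST-cJun substrate and 10 uM ATP at room temperature. Loss of anti-phospho-cJun AlphaScreen signal indicates inhibition.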

[8] = Cell Viability - N2a (AID 540; active = well fitted curve in the direction sought with a large enough effect; an effect the other way counts as inactive or inconclusive;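 also: plate controls were DMSO alone for no effect and tamoxifen control for full effect; nearly all actives have a fitted effect of over 45% in size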); conditions: N2a mouse neuroblastoma cell viability; activity change, negative = cytotoxicity: at 92.2 µM (top of the series)
Procedure, shortened: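 First, 1500 N2a cells per well incubate 5 hr at 37 °C; next, compounds are added and incubated 40 hr at 37 °C; finally CellTiter-Glo is added and luminescence read after 20 min, with AC50 derived by Hill modeling.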

[9] = Cell Viability - NIH 3T3 (AID 541; active = well fitted curve in the direction sought with a large enough effect; an effect the other way counts as inactive or inconclusive;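 also: plate controls were DMSO alone for no effect and tamoxifen positive control for full effect; nearly all actives have a fitted effect of over 25% in size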); conditions: NIH 3T3 cell viability, qHTS; activity change, negative = cytotoxicity: at 92.2 µM (top of the series)
Procedure, shortened: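 AC50 values reflect concentration-dependent loss of intracellular ATP in NIH 3T3 cells after 40 hr treatment in complete culture medium, quantified by luciferase-based luminescence.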

[10] = Cell Viability - HUV-EC-C (AID 542; active = well fitted curve in the direction sought with a large enough effect; an effect the other way counts as inactive or inconclusive; also: % is scaled to controls: 0 for no effect and ±100 for the full control effect; nearly all actives have a fitted effect of over 35% in size); conditions: HUV-EC-C endothelial cell viability, qHTS; series mostly up to 92.2 µM
Procedure, shortened: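 Decrease in cellular ATP, quantified by luciferase luminescence, reflects toxicity in normal human vascular endothelial HUV-EC-C cells given compound for 40 hr in complete culture medium. Values are AC50s from concentration-response curves.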

CCCCCCCCC
inactive: Potency [1] > 92 µM | Potency [2] > 92 µM | Potency [3] > 92 µM | Potency [4] > 92 µM | Potency [5] > 92 µM | Potency [6] > 92 µM | outcome [7] | activity change, negative = cytotoxicity [8] -3.11% | Potency [9] | Potency [10]

ClCCl
inactive: Potency [1] > 92 µM | Potency [2] > 92 µM | Potency [3] > 92 µM | Potency [4] > 92 µM | Potency [5] > 92 µM | Potency [6] > 92 µM | outcome [7] | activity change, negative = cytotoxicity [8] -5.52% | Potency [9] | Potency [10]

CC(=O)Nc1ccc(C)cc1
inactive: Potency [1] > 92 µM | Potency [2] > 92 µM | Potency [3] > 92 µM | Potency [4] > 92 µM | Potency [5] > 92 µM | Potency [6] > 92 µM | outcome [7] | activity change, negative = cytotoxicity [8] -10.4% | Potency [9] | Potency [10]

O=C(O[C@@H](C(=O)O)[C@@H](OC(=O)c1ccccc1)C(=O)O)c1ccccc1
inactive: Potency [1] > 92 µM | Potency [2] > 92 µM | Potency [3] > 92 µM | Potency [4] > 92 µM | Potency [5] > 92 µM | Potency [6] > 92 µM | outcome [7] | activity change, negative = cytotoxicity [8] 4.68% | Potency [9] | Potency [10]

O=C1OC(=O)c2cc([N+](=O)[O-])ccc21
inactive: Potency [1] > 92 µM | Potency [2] > 92 µM | Potency [3] > 92 µM | Potency [4] > 92 µM | Potency [5] > 92 µM | Potency [6] > 92 µM | outcome [7] | activity change, negative = cytotoxicity [8] -2.26% | Potency [9] | Potency [10]

O=C(O)CNC(=O)c1ccc([N+](=O)[O-])cc1
inactive: Potency [1] > 92 µM | Potency [2] > 92 µM | Potency [3] > 92 µM | Potency [4] > 92 µM | Potency [5] > 92 µM | Potency [6] > 92 µM | outcome [7] | activity change, negative = cytotoxicity [8] -8.74% | Potency [9] | Potency [10]

CCNS(=O)(=O)c1ccc(C)cc1
inactive: Potency [1] > 92 µM | Potency [2] > 92 µM | Potency [3] > 92 µM | Potency [4] > 92 µM | Potency [5] > 92 µM | Potency [6] > 92 µM | outcome [7] | activity change, negative = cytotoxicity [8] -13.9% | Potency [9] | Potency [10]

C=C(C)C(N)=O
inactive: Potency [1] > 92 µM | Potency [2] > 92 µM | Potency [3] > 92 µM | Potency [4] > 92 µM | Potency [5] > 92 µM | Potency [6] > 92 µM | outcome [7] | activity change, negative = cytotoxicity [8] -7.09% | Potency [9] | Potency [10]

CCCCCCCCN
inactive: Potency [1] > 92 µM | Potency [2] > 92 µM | Potency [3] > 92 µM | Potency [4] > 92 µM | Potency [5] > 92 µM | Potency [6] > 92 µM | outcome [7] | activity change, negative = cytotoxicity [8] 7.89% | Potency [9] | Potency [10]

C[C@@H]1O[C@@H](O[C@@H]2[C@@H](O)[C@H](OCCc3ccc(O)c(O)c3)O[C@H](CO[C@@H]3O[C@H](CO)[C@@H](O)[C@H](O)[C@H]3O)[C@H]2OC(=O)/C=C/c2ccc(O)c(O)c2)[C@H](O)[C@H](O)[C@H]1O
inactive: Potency [1] > 92 µM | Potency [2] > 92 µM | Potency [3] > 92 µM | Potency [4] > 92 µM | Potency [5] > 92 µM | Potency [6] > 92 µM | outcome [7] | activity change, negative = cytotoxicity [8] -12.1% | Potency [9] | Potency [10]

CC(=O)CC(C)C
inactive: Potency [1] > 92 µM | Potency [2] > 92 µM | Potency [3] > 92 µM | Potency [4] > 92 µM | Potency [5] > 92 µM | Potency [6] > 92 µM | outcome [7] | activity change, negative = cytotoxicity [8] -14.8% | Potency [9] | Potency [10]

CCC(=O)/C=C/C1C(C)=CCCC1(C)C (stereo not drawn)
inactive: Potency [1] > 92 µM | Potency [2] > 92 µM | Potency [3] > 92 µM | Potency [4] > 92 µM | Potency [5] > 92 µM | Potency [6] > 92 µM | outcome [7] | activity change, negative = cytotoxicity [8] -6.46% | Potency [9] | Potency [10]

O=[N+]([O-])c1ccccc1CCO
inactive: Potency [1] > 92 µM | Potency [2] > 92 µM | Potency [3] > 92 µM | Potency [4] > 92 µM | Potency [5] > 92 µM | Potency [6] > 92 µM | outcome [7] | activity change, negative = cytotoxicity [8] -12.5% | Potency [9] | Potency [10]

CC(=O)OC(C)C
inactive: Potency [1] > 92 µM | Potency [2] > 92 µM | Potency [3] > 92 µM | Potency [4] > 92 µM | Potency [5] > 92 µM | Potency [6] > 92 µM | outcome [7] | activity change, negative = cytotoxicity [8] 3.96% | Potency [9] | Potency [10]

O=C(O)CNC(=O)c1ccc(CO)o1
inactive: Potency [1] > 92 µM | Potency [2] > 92 µM | Potency [3] > 92 µM | Potency [4] > 92 µM | Potency [5] > 92 µM | Potency [6] > 92 µM | outcome [7] | activity change, negative = cytotoxicity [8] -13.4% | Potency [9] | Potency [10]

NC=O
inactive: Potency [1] > 92 µM | Potency [2] > 92 µM | Potency [3] > 92 µM | Potency [4] > 92 µM | Potency [5] > 92 µM | Potency [6] > 92 µM | outcome [7] | activity change, negative = cytotoxicity [8] 1.82% | Potency [9] | Potency [10]

O=C(O)c1ccc(Cl)cc1Cl
inactive: Potency [1] > 92 µM | Potency [2] > 92 µM | Potency [3] > 92 µM | Potency [4] > 92 µM | Potency [5] > 92 µM | Potency [6] > 92 µM | outcome [7] | activity change, negative = cytotoxicity [8] 7.33% | Potency [9] | Potency [10]

Nc1ccc(F)cc1F
inactive: Potency [1] > 92 µM | Potency [2] > 92 µM | Potency [3] > 92 µM | Potency [4] > 92 µM | Potency [5] > 92 µM | Potency [6] > 92 µM | outcome [7] | activity change, negative = cytotoxicity [8] -8.92% | Potency [9] | Potency [10]

CCNc1cc(O)ccc1C
inactive: Potency [1] > 92 µM | Potency [2] > 92 µM | Potency [3] > 92 µM | Potency [4] > 92 µM | Potency [5] > 92 µM | Potency [6] > 92 µM | outcome [7] | activity change, negative = cytotoxicity [8] 4.09% | Potency [9] | Potency [10]

CC1CCC2CC1C2(C)C (stereo not drawn)
inactive: Potency [1] > 92 µM | Potency [2] > 92 µM | Potency [3] > 92 µM | Potency [4] > 92 µM | Potency [5] > 92 µM | Potency [6] > 92 µM | outcome [7] | activity change, negative = cytotoxicity [8] -4.47% | Potency [10]

CCCCCCCCCCCCOCC1CO1 (stereo not drawn)
inactive: Potency [1] > 92 µM | Potency [2] > 92 µM | Potency [3] > 92 µM | Potency [4] > 92 µM | Potency [5] > 92 µM | Potency [6] > 92 µM | activity change, negative = cytotoxicity [8] 0.002% | Potency [9] | Potency [10]
